These results are taken from PMC4336329 (PLoS ONE, 2015).

Out of some 310,000 compounds screened, about 14,000 (4.5%) showed an effect of 50% or more. Effects have a minus sign here. Only a selection was taken, and strong results are over-represented in it overall.
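Also: peak tail current of the secondary pulse compared with the same well before compound.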

Chain of human ether-à-go-go-related gene (hERG) potassium channel (Q12809 whole entry, looked up): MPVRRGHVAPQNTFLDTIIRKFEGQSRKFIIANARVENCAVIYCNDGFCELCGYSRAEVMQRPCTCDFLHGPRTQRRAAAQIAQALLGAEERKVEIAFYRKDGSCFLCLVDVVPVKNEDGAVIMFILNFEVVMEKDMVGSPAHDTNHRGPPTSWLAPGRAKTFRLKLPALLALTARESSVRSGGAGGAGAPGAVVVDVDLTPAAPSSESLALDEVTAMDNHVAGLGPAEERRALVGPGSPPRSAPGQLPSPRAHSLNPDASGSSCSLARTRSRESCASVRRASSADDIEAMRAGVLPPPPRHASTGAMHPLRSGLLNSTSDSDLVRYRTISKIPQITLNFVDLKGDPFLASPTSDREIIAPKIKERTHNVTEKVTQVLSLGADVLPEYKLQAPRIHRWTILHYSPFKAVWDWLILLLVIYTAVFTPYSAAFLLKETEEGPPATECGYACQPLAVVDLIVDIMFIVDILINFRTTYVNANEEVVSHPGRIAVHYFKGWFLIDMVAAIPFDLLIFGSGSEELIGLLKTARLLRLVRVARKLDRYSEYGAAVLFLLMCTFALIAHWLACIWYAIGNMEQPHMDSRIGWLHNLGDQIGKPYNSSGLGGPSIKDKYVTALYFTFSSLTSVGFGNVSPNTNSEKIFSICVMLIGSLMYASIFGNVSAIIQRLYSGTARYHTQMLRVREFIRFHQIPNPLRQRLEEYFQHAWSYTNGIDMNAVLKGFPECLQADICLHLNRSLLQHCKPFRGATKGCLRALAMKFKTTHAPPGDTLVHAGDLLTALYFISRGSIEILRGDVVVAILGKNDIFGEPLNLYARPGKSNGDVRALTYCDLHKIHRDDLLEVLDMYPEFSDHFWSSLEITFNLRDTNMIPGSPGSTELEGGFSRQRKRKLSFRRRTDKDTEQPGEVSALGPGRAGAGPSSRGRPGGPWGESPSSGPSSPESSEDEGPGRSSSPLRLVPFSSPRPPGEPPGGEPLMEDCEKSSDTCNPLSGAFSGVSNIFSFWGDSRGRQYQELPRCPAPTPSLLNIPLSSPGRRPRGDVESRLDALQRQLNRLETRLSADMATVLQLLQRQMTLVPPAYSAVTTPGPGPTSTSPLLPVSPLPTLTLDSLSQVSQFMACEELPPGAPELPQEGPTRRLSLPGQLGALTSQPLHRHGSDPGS

The assay addresses human ether-à-go-go-related gene (hERG) potassium channel (human, UniProt Q12809). The assay can be described thus: primary screen, population patch clamp on CHO cells stably expressing hERG; higher = less effect of the substance.
`CC(C(=O)Nc1ccc(Cl)cc1Cl)N1CC=C(c2ccccc2)CC1` (stereo not shown): the “hERG current change (%, negative = inhibition) at 10uM” value was -28.1%.
The same measure for `O=C(Nc1ccc(Cl)cc1)N1CCOCC1`: 13.8%.
Take `FC(F)(F)c1nc2ccccc2nc1N/N=C\c1ccccc1`: the “hERG current change (%, negative = inhibition) at 10uM” value worked out at 12.3%.
The same measure for `CCC(O)(CCN1CCCCC1)c1ccccc1` (stereo not shown): -5.84%; for `Brc1cccc(Cn2c(-c3cncs3)nc3ccccc32)c1`: -10.5%; for `COC(=O)C1=NN(C(=O)c2ccc(C)cc2)C(O)(c2ccc(Cl)cc2)C1` (stereo not shown): -31.2%.
As for `Cc1ccc(S(=O)(=O)NCC(=O)NCC(=O)OC(C(=O)NC(N)=O)C(C)C)cc1C` (stereo not shown), the “hERG current change (%, negative = inhibition) at 10uM” value stood at 8.86%.
Take `Cc1ccc(S(=O)(=O)N2CCOCC2)cc1C(=O)N(Cc1nnc(-c2ccccc2Cl)o1)C1CC1`: the “hERG current change (%, negative = inhibition) at 10uM” value amounted to -33.9%.
The same measure for `O=C(CSc1nnc(SCc2ccccc2)s1)N/N=C/C=C\c1ccco1`: 9.17%; for `CC(C)=CCCC1=CCC(/C(C)=N/NC(N)=O)CC1` (stereo not shown): -53.7%.
The same measure for `COc1ccc(CCN(C)CCC(=O)Nc2cc(C)ccc2C)cc1OC`: -55.6%; for `Cc1n[nH]c(C)c1Sc1ccccc1N=Cc1cc(Cl)cc([N+](=O)[O-])c1O`: -10.9%.
The same measure for `Cc1ccccc1C(=O)NCCCNC(=O)c1cnccn1`: 13.5%; for `OCCC1CCCCN1CC(O)COCc1ccc(Cl)cc1` (stereo not shown): -7.29%; for `Cc1ccc(C)n1NC(=O)c1ccco1`: 14.8%.
`CC(C)(C)C(=O)NCCCc1nc2ccccc2n1CCCOc1ccc(Cl)cc1`: the “hERG current change (%, negative = inhibition) at 10uM” value is listed as -57.2%.
Take `COc1ccc(NC(=O)CCOc2ccc(C)cc2)cc1S(=O)(=O)N1CCOCC1`: the “hERG current change (%, negative = inhibition) at 10uM” value is listed as -34.9%.
The same measure for `OC1CCN(c2c3c(nc4cc(-c5ccc(F)cc5)nn24)CCC3)CC1`: -7.45%; for `COc1cc(C(=O)OCCCOC(=O)c2cc(OC)c(OC)c(OC)c2)cc(OC)c1OC`: 0.241%; for `COc1ccc(OC)c2sc(NC(=O)c3ccc(S(=O)(=O)N4CCOCC4)cc3)nc12`: -2.05%.
The same measure for `COCC(C)NC(=O)CCc1nnc(C2(c3ccc(Cl)cc3)CCC2)o1` (stereo not shown): 5.14%.
The same measure for `COc1ccc(-c2cc(=O)oc3cc(OCC(=O)NCc4ccccn4)ccc23)cc1`: -6.52%; for `Cc1cc(N=NC(=O)c2ccccc2)ccc1O`: 4.74%; for `O=C(c1ccco1)N1CCN(C(=O)C2CC(c3ccc(Cl)cc3)=NO2)CC1` (stereo not shown): -76.2%.
As for `S=C1NCCNC(=S)NCCOCCOCCOCCN1`, the “hERG current change (%, negative = inhibition) at 10uM” value was 15.2%.
Take `O=C(COC(=O)c1ccc(F)c(S(=O)(=O)N2CCOCC2)c1)c1ccc(Cl)cc1`: the “hERG current change (%, negative = inhibition) at 10uM” value was found to be -31.1%.
Turning to `Cc1nn(Cc2ccc(Cl)cc2)c(C)c1NC(=O)c1cc(-c2ccc3c(c2)OCO3)on1`, the “hERG current change (%, negative = inhibition) at 10uM” value is on record as -3.11%.
The same measure for `CC(C)COP(=O)(OCC(C)C)C(O)c1ccccc1F` (stereo not shown): -1.27%.
The same measure for `Br.CC(C)CC(N)C(=O)OCc1ccc([N+](=O)[O-])cc1` (stereo not shown): 7.33%; for `COC(=O)[C@@H](NC(=O)NCc1ccco1)C(C)C`: 2.75%.
The same measure for `CN(C)CCNC(=O)c1csc(Nc2cccc3ccccc23)n1`: -55.4%; for `CN(Cc1ccccc1F)C(=O)CN1CCN(S(=O)(=O)c2ccc3c(c2)OCCCO3)CC1`: -18.4%.
Regarding `O=C(Cn1c(CO)nc2ccccc21)Nc1cc(C(F)(F)F)ccc1N1CCOCC1`, the “hERG current change (%, negative = inhibition) at 10uM” value came to 1.37%.
With `c1ccc(CC2CCN(C3=Nc4cccc5cccc3c45)CC2)cc1`, the “hERG current change (%, negative = inhibition) at 10uM” value is on record as -80%.
The same measure for `Cc1nn(C)c(C)c1S(=O)(=O)N(CC(=O)Nc1ccc2c(c1)OCO2)c1ccc(C(C)C)cc1`: 7.38%.
The same measure for `O=C1CCCN1CCCNC(=S)Nc1ccc(Cl)cc1Cl`: -65.5%.
The same measure for `CCCc1c(C(=O)NNc2cc(C(F)(F)F)ccc2Cl)cnn1-c1ccccc1`: 0.78%; for `Cc1nc2oc3c(NCC4CCCO4)ncnc3c2c2c1COC(C)(C)C2` (stereo not shown): -16.6%.
Regarding `O=C(Nc1ccc([N+](=O)[O-])cc1Cl)c1cc(Cl)ccc1O`, the “hERG current change (%, negative = inhibition) at 10uM” value is 7.32%.
The same measure for `COc1ccc(Cn2nnnc2CN(CCCN2CCOCC2)Cc2cc3cc(OC)ccc3[nH]c2=O)cc1`: -42.7%; for `CNc1ccc(Oc2c(F)c(F)nc(F)c2F)cc1`: -0.34%.
The same measure for `CNC(=O)CSc1nnc(-c2cccnc2)n1-c1ccc(C)cc1`: 13.6%.
The same measure for `O=C(Cc1ccc(S(=O)(=O)N2CCOCC2)s1)N1CCN(c2ccc(C(F)(F)F)cc2[N+](=O)[O-])CC1`: -54.8%; for `CC(C)(C)c1ccc(OCCCCCCN2CCNCC2)cc1`: -0.393%.
`CN(C)C(=O)[C@@H]1C[C@H]1[C@@H](NC(=O)OCc1ccccc1)c1ccccc1`: the “hERG current change (%, negative = inhibition) at 10uM” value is -64.2%.
The same measure for `O=C(CCl)N1CCN2C(=O)c3ccccc3C12c1ccc(Cl)cc1` (stereo not shown): -1.56%; for `O=C(COc1ccc(-c2nnco2)cc1)NCc1ccccc1Cl`: -6.27%; for `O=C(COc1cccc(F)c1)NNC(=O)Cc1ccc(S(=O)(=O)N2CCOCC2)s1`: -11.9%.
The same measure for `CCN(CC(=O)NCc1ccc(Cl)cc1)C(=O)CCC(=O)c1ccc(C)cc1`: -66.5%.
The same measure for `O=C1c2ccccc2C(=O)C1c1ccc2ccccc2n1`: -13.4%; for `CN(Cc1cn(-c2ccccc2)nc1-c1ccc2c(c1)OCO2)Cc1nccn1C`: -16.1%.
In the case of `O=C(c1ccco1)N1CCN(C(=O)c2ccc(COc3ccc(Cl)cc3Cl)o2)CC1`, the “hERG current change (%, negative = inhibition) at 10uM” value was -70.4%.
The same measure for `CCCn1cc(CN2CCCC(C(=O)c3ccc4c(c3)OCO4)C2)c(C)n1` (stereo not shown): -55.4%.
The same measure for `COC(=O)C1=C(C)N(Cc2ccccc2)C(=NCc2ccc(OC)cc2)N[C@H]1c1cccc(F)c1`: 6.76%; for `COc1ccc(-[n+]2c(C)cc(/C=C3\Sc4ccccc4N3C)cc2C)cc1.[I-]`: -60.2%.
Regarding `OCc1nc2ccccc2n1CCCCOc1ccccc1`, the “hERG current change (%, negative = inhibition) at 10uM” value was 0.828%.
The same measure for `Cc1sc2ncn(CC(=O)NCCCN3CC(C)CC(C)C3)c(=O)c2c1S(=O)(=O)N1CC(C)CC(C)C1` (stereo not shown): -32.1%; for `COc1ccc(Nc2cc(C(=O)NCCCN3CCOCC3)c3ccccc3n2)cc1`: -26.5%; for `Cc1ccc2c(c1)c1c3n2CCN(CC#N)C3CCC1` (stereo not shown): 2.24%.
The same measure for `c1ccc(Cc2noc(CN3CCN(CCOc4ccccc4)CC3)n2)cc1`: -40.9%; for `Cc1ccccc1Nc1ncnc2c1cnn2Cc1ccccc1`: -10.8%.
The same measure for `O=C(NC1CCCc2ccccc21)c1ccc(Br)cc1` (stereo not shown): -7.78%; for `COc1ccc([C@H]2CC(=O)C=C(c3ccc4c(c3)OCO4)C2)cc1`: -22.9%.
Turning to `CCCCN(C)C1CCN(C(=S)Nc2ccc(OC)cc2)CC1`, the “hERG current change (%, negative = inhibition) at 10uM” value came out at -26%.
For `O=C(Nc1ccc(Oc2cccnc2)cc1)C1CCCCN1Cc1ccc(CO)o1` (stereo not shown), the “hERG current change (%, negative = inhibition) at 10uM” value worked out at 1.59%.
The same measure for `Cn1c2ccccc2c2cc(/C=C(\NC(=O)c3ccccc3)C(=O)O)ccc21`: 9.22%.
The same measure for `CCOC(=O)c1ccc2nc(NC(NC(C)=O)(C(=O)OC)C(F)(F)F)sc2c1` (stereo not shown): 13.6%; for `COC(=O)CSc1[nH]c2ccc(Br)cc2c1[N+](=O)[O-]`: 16.7%.
With `Cc1cccc(OCC(=O)NCCCNC(=O)c2ccc(C)nc2)c1`, the “hERG current change (%, negative = inhibition) at 10uM” value is 17.9%.
Consider `O=C(/C=C/c1ccccc1)Nc1sc2c(c1C(=O)O)CCC2`, for which the “hERG current change (%, negative = inhibition) at 10uM” value is recorded as 5.92%.
The same measure for `CC(=O)CC(C)(C)Nc1nc2cc([N+](=O)[O-])ccc2o1`: 0.0382%; for `Cc1ccc(C2c3[nH]c4ccccc4c3C[C@H]3C(=O)N(c4ccccc4C(=O)NCCCN4CCOCC4)C(=O)N23)cc1` (stereo partly shown): -54.6%.
As for `CCCc1c(C(=O)N/N=C/c2ccccc2OCc2ccc(F)cc2)nnn1-c1nonc1N`, the “hERG current change (%, negative = inhibition) at 10uM” value was 18.6%.
As to `CCOC(=O)C(=CNc1cccnc1Oc1ccc(C)c2c1CCC2)C(=O)OCC`, the “hERG current change (%, negative = inhibition) at 10uM” value is reported as -5.67%.
In the case of `COc1ccc(C(CNC(=O)c2ccc(Cl)s2)N2CCOCC2)cc1` (stereo not shown), the “hERG current change (%, negative = inhibition) at 10uM” value came to -18.2%.
The same measure for `COc1ccc(N2CCN(C(=O)CCc3nnc4ccc(N5CCCC5)nn34)CC2)cc1`: -7.68%; for `c1ccc(CCCCNCC2COc3ccccc3O2)cc1` (stereo not shown): -28.5%.
The same measure for `COc1ccc2cc(CN(CC3CCCO3)S(=O)(=O)c3ccc(C(C)=O)cc3)c(=O)[nH]c2c1` (stereo not shown): -11.4%; for `O=C(O)CC/C(=N\Nc1ccc([N+](=O)[O-])cc1S(=O)(=O)N1CCOCC1)c1cccs1`: -9.21%.
The same measure for `CCOc1ccccc1NC(=O)C(Sc1nnnn1C)c1ccccc1` (stereo not shown): -21.2%; for `Cc1ccc(NCc2nnc(SCc3ccc(C#N)cc3)n2Cc2ccco2)c(C)c1`: -70.8%; for `CCCCn1c(SCC(=O)NC(C)CC)nc2ccc(N3CCOCC3)cc2c1=O` (stereo not shown): -12.8%.
`CCN(CC)C(=O)CN1CCC(n2c(C)nc3cc(C(F)(F)F)ccc32)CC1`: the “hERG current change (%, negative = inhibition) at 10uM” value came out at -32.8%.
As to `OCCn1ccc(-c2ccccc2OCc2ccc(F)cc2)n1`, the “hERG current change (%, negative = inhibition) at 10uM” value is listed as 4.9%.
The same measure for `Cc1cccn2c(=O)c3cc(C(=O)NC(C)c4ccccc4)c(=N)n(CCCn4ccnc4)c3nc12` (stereo not shown): -68.1%; for `CCc1ccccc1NC(=O)CN1CCN(C(=O)CNC(=O)Cc2cccc3ccccc23)CC1`: -59.6%.
The same measure for `COc1ccc(NC(=S)N(CCCN2CCOCC2)C(C)c2cc3cccc(OC)c3o2)cc1` (stereo not shown): -35.5%; for `CCC(C)(C(=O)NC1CCCCC1)N(CC1CCCO1)C(=O)c1ccccn1` (stereo not shown): -63.3%.
The same measure for `O=C(NNc1nc(-c2ccccc2)cs1)c1ccccc1`: 3.27%.
In the case of `Cl.O=C(c1ccc(F)cc1)C(CN1CCOCC1)c1ccccc1` (stereo not shown), the “hERG current change (%, negative = inhibition) at 10uM” value is -12.3%.
The same measure for `CC(OC(=O)c1ccc(Br)c(S(=O)(=O)N2CCOCC2)c1)C(=O)NC1CCCCC1C` (stereo not shown): -49.9%; for `COc1cccc(-c2nnc(SCC(=O)OC(C)C)n2Cc2ccco2)c1`: -15.3%; for `CC(=O)n1cc(N(C(=O)CCl)c2ccc(C)cc2)c2ccccc21`: -5.35%.
Consider `COc1ccc(C(=O)Nc2ccc(N3CCOCC3)cc2)cc1OC`, for which the “hERG current change (%, negative = inhibition) at 10uM” value came out at 1.36%.
